Reference: PubChem BioAssay (EPA / NIEHS)
Calls of active or inactive are those of the source. Rule for the calls: active = hit-call score of the fitted dose curve at least 0.9, where 1 is the maximum; inactive = score below 0.9.

What was measured:
[1] = ATG_CRE_CIS: Attagene CIS-FACTORIAL HepG2 Assay for human cAMP Responsive Element (CRE) binding protein 3 (AID 2282926); details: HepG2 CRE cis-reporter, Attagene multiplexed mRNA; actives raise or lower the signal
How it was run: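 Assay format: transient reporter transfection of HepG2, 24 h treatment, total RNA isolation with DNase I step. Reporter abundance read by fluorescence after PCR and capillary separation; DMSO-normalised gain or loss fitting.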

[2] = molecular target: CCAAT/enhancer-binding protein beta (Homo sapiens) (UniProt P17676); test: ATG_C_EBP_CIS: Attagene CIS-FACTORIAL HepG2 Assay for human CCAAT/Enhancer Binding Protein (C/EBP) beta (AID 2282927); details: HepG2 Attagene cis-factorial transcription factor reporter; actives raise or lower the signal
How it was run: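 Transiently transfected HepG2 (MRTU library, endogenous TF-driven promoters); 24 h dosing; total RNA → oligo(dT) RT → PCR → 6-FAM primer extension → HpaI digest → CE; fit bidirectionally vs DMSO.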

[3] = ATG_CMV_CIS: Attagene CIS-FACTORIAL HepG2 Assay for human CMV (Internal Marker) (AID 2282928); details: HepG2 CMV promoter reporter, transcription factor profiling; actives raise or lower the signal;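 note: endpoint acts as a background internal control marker rather than a target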
How it was run: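 Readout: fluorescent reporter cDNA fragments separated by capillary electrophoresis after RT-PCR and HpaI cut. Cells: HepG2 carrying transfected cis-promoter reporter constructs, dosed 24 h. Endpoint serves as background internal-marker control, fit bidirectionally versus DMSO.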

[4] = ATG_DR4_LXR_CIS: Attagene CIS-FACTORIAL HepG2 Assay for human Liver X Receptor (LXR), DR4 submotif (AID 2282929); details: HepG2 Attagene DR4 cis-reporter, mRNA transcription; actives raise or lower the signal
How it was run: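 DR4 cis-reporter in HepG2, 24 h exposure. Detection: RT-PCR, 6-FAM labelling, CE fragment analysis. Endpoint fitted bidirectionally, DMSO = baseline.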

[5] = molecular target: Aryl hydrocarbon receptor (Homo sapiens) (UniProt P35869); test: ATG_Ahr_CIS: Attagene CIS-FACTORIAL HepG2 Assay for human Aryl Hydrocarbon Receptor (Ahr) (AID 2282930); details: HepG2 AhR cis-factorial reporter transcription; actives raise or lower the signal
How it was run: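 Read-out: reporter mRNA quantified by RT-PCR with fluorescent primer extension and capillary electrophoresis. Human HepG2 liver cells carried transfected cis-promoter reporter units and were exposed to chemical for 24 h; gain or loss fitted relative to DMSO.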

[6] = ATG_AP_1_CIS: Attagene CIS-FACTORIAL HepG2 Assay for human Activator Protein 1 (AP-1) (AID 2282931); details: HepG2 Attagene cis-factorial AP-1 reporter mRNA; actives raise or lower the signal
How it was run: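 Cis-regulated reporter units transiently expressed in HepG2 report endogenous transcription-factor activity. Signal: reporter mRNA at 24 h, via RT-PCR and fluorescent capillary electrophoresis. Endpoint derived by bidirectional fitting, DMSO as negative control.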

[7] = ATG_BRE_CIS: Attagene CIS-FACTORIAL HepG2 Assay for human Bone Morphogenetic Protein (BMP) Response Element (BRE) (AID 2282933); details: HepG2 BMP response element reporter, Attagene transcription factor profiling; actives raise or lower the signal
How it was run: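 Read-out: reporter mRNA induction quantified by RT-PCR and capillary electrophoresis after 24 h chemical exposure of transfected HepG2 cells. Endogenous factor activity on the BMP response element; gain or loss fitted against DMSO baseline.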

[8] = molecular target: Retinoic acid receptor alpha (Homo sapiens) (UniProt P10276); test: ATG_DR5_RAR_CIS: Attagene CIS-FACTORIAL HepG2 Assay for human Retinoic Acid Receptor Alpha (RARE), DR5 submotif (AID 2282934); details: HepG2 Attagene cis-factorial RARE DR5 reporter, mRNA; actives raise or lower the signal;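 for AC50: reporter responds to endogenous RAR alpha beta and gamma in HepG2 not RARA alone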
How it was run: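 Read-out: DR5-driven reporter transcript measured by RT-PCR, 6-FAM primer extension, HpaI digest and capillary electrophoresis. Human HepG2 liver cells carry transiently transfected cis-element reporter constructs; dosing lasts 24 h. Gain or loss of signal fitted against DMSO baseline.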

[9] = molecular target: Transcription factor E2F1 (Homo sapiens) (UniProt Q01094); test: ATG_E2F_CIS: Attagene CIS-FACTORIAL HepG2 Assay for human E2F Transcription Factor 1 (AID 2282935); details: HepG2 Attagene cis-reporter, E2F reporter RNA transcripts; actives raise or lower the signal
How it was run: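 Transient MRTU transfection of HepG2; 24 h compound exposure; RNA → oligo(dT) RT → PCR → FAM label → HpaI cut → CE fluorescence. Gain/loss of signal fit against DMSO.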

[10] = ATG_M_61_CIS: Attagene CIS-FACTORIAL HepG2 Assay for M61 Transcription Factor (Internal Marker) (AID 2282937); details: HepG2 Attagene CIS-FACTORIAL M61 internal marker reporter; actives raise or lower the signal
How it was run: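 Background-control endpoint: HepG2 cells with cis-regulated reporter constructs, 24 h exposure, reporter mRNA detected via fluorescent primer extension and capillary electrophoresis; values from bidirectional fitting with DMSO baseline.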

[11] = ATG_EGR_CIS: Attagene CIS-FACTORIAL HepG2 Assay for human Early Growth Response 1 (EGR1) (AID 2282938); details: HepG2 Attagene CIS-FACTORIAL EGR reporter mRNA; actives raise or lower the signal
How it was run: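 Endpoint derived by bidirectional fitting versus DMSO vehicle. Method: cis-promoter reporter units transfected into HepG2, 24 h dosing, RNA isolation, RT-PCR with 6-FAM primer extension and HpaI digestion, then capillary electrophoresis fluorescence detection.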

[12] = ATG_M_19_CIS: Attagene CIS-FACTORIAL HepG2 Assay for M19 Transcription Factor (Internal Marker) (AID 2282939); details: HepG2 Attagene CIS-FACTORIAL M19 internal marker reporter; actives raise or lower the signal
How it was run: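 Readout: fluorescent reporter-transcript fragments by capillary electrophoresis after RT-PCR. Human HepG2 liver cells carried transfected MRTU constructs reporting endogenous transcription-factor activity; exposure 24 h. Gain or loss of signal fitted relative to DMSO.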

[13] = ATG_ERE_CIS: Attagene CIS-FACTORIAL HepG2 Assay for Estrogen Response Element (ERE) (AID 2282940); details: HepG2 ERE cis-reporter, Attagene RNA transcript; actives raise or lower the signal
How it was run: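 Readout: reporter mRNA induction by RT-PCR, FAM-labelled primer extension, HpaI digestion and capillary electrophoresis, 24 h after dosing transfected HepG2 cells. Endogenous transcription factors act on cis-element-regulated reporters. Gain or loss fitted against DMSO.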

[14] = molecular target: Hepatocyte nuclear factor 3-beta (Homo sapiens) (UniProt Q9Y261); test: ATG_FoxA2_CIS: Attagene CIS-FACTORIAL HepG2 Assay for human Forkhead box A2 (FOXA2) (AID 2282942); details: HepG2 cis-reporter transcription factor activity, 24 h; actives raise or lower the signal
How it was run: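 Measured: reporter mRNA induction or loss in HepG2 transiently carrying multiple cis-regulated reporter units, 24 h after dosing. Quantified by RT-PCR plus capillary electrophoresis, normalised to DMSO.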

[15] = ATG_FoxO_CIS: Attagene CIS-FACTORIAL HepG2 Assay for human Forkhead box O (FoxO) (AID 2282943); details: HepG2 Attagene cis-reporter, FoxO element, mRNA; actives raise or lower the signal
How it was run: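 Read-out: fluorescence of 6-FAM-labelled reporter cDNA fragments resolved by capillary electrophoresis. Transiently transfected HepG2 cells were dosed for 24 h; activity fitted in both directions relative to DMSO controls.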

[16] = ATG_GLI_CIS: Attagene CIS-FACTORIAL HepG2 Assay for human Zinc Finger Protein GLI1 (AID 2282945); details: HepG2, Attagene cis-factorial reporter mRNA, GLI element; actives raise or lower the signal
How it was run: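 Transiently transfected HepG2 cells report endogenous transcription factor activity via cis-element-driven reporter units. After 24 h compound exposure, reporter mRNA was measured by RT-PCR with capillary electrophoresis; bidirectional fitting against DMSO baseline.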

[17] = ATG_AP_2_CIS: Attagene CIS-FACTORIAL HepG2 Assay for human Activator Protein 2 (AP-2) (AID 2282932); details: HepG2 AP-2 cis-reporter, Attagene transcription factor profiling; actives raise or lower the signal
How it was run: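 Read-out: fluorescent reporter mRNA via RT-PCR and capillary electrophoresis, 24 h post-dose in transiently transfected HepG2. Endogenous factors drive cis-promoter reporters; gain or loss of signal fitted bidirectionally against DMSO.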

[18] = ATG_E_Box_CIS: Attagene CIS-FACTORIAL HepG2 Assay for human Enhancer Box (E-box) (AID 2282936); details: HepG2 E-box cis-reporter transcription, actives raise or lower the signal
How it was run: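 Transiently transfected HepG2, endogenous TF-driven reporters, 24 h dosing. Readout: RT-PCR plus capillary electrophoresis of fluorescent reporter fragments. Gain or loss of signal fitted bidirectionally against DMSO baseline.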

[19] = ATG_Ets_CIS: Attagene CIS-FACTORIAL HepG2 Assay for human Erythroblast Transformation Specific (ETS) (AID 2282941); details: HepG2 ETS cis-reporter transcription, actives raise or lower the signal
How it was run: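 RT-PCR/capillary electrophoresis fluorescence read-out of reporter mRNA; HepG2 transient multi-reporter transfection; 24 h compound exposure; gain or loss of signal fitted bidirectionally relative to DMSO.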

[20] = ATG_GATA_CIS: Attagene CIS-FACTORIAL HepG2 Assay for human GATA Binding Protein (AID 2282944); details: HepG2 GATA cis-element reporter, Attagene multiplex mRNA; actives raise or lower the signal
How it was run: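 Read-out: fluorescent reporter mRNA fragments resolved by capillary electrophoresis after RT-PCR. Human liver HepG2 cells carried transiently transfected cis-regulated reporter constructs; chemicals incubated 24 h; gain or loss of signal fitted relative to DMSO.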

Measured: AC50

CCAAT/enhancer-binding protein beta (Homo sapiens), sequence (P17676 whole entry, looked up): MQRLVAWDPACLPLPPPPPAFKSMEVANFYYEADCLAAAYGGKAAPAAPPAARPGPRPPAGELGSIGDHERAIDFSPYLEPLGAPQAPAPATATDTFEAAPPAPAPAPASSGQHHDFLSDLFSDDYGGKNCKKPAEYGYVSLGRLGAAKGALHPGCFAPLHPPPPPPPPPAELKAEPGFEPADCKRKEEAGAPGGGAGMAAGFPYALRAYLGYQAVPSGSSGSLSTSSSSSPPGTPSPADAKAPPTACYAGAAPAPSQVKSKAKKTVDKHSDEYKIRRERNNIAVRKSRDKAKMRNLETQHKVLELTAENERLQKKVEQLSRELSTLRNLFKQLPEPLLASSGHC
Transcription factor E2F1 (Homo sapiens), sequence (Q01094 whole entry, looked up): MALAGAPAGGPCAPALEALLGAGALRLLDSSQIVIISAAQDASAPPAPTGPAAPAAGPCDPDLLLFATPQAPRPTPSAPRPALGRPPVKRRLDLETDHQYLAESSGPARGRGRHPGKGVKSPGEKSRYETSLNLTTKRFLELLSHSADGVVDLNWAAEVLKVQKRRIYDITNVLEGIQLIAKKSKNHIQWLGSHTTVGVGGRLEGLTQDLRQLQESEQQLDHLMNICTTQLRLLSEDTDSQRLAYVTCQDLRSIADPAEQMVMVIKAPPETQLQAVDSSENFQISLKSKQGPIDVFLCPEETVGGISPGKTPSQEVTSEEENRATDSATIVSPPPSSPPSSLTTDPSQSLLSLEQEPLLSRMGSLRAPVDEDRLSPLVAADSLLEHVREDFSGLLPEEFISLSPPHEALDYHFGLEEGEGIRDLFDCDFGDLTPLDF
Hepatocyte nuclear factor 3-beta (Homo sapiens), sequence (Q9Y261 whole entry, looked up): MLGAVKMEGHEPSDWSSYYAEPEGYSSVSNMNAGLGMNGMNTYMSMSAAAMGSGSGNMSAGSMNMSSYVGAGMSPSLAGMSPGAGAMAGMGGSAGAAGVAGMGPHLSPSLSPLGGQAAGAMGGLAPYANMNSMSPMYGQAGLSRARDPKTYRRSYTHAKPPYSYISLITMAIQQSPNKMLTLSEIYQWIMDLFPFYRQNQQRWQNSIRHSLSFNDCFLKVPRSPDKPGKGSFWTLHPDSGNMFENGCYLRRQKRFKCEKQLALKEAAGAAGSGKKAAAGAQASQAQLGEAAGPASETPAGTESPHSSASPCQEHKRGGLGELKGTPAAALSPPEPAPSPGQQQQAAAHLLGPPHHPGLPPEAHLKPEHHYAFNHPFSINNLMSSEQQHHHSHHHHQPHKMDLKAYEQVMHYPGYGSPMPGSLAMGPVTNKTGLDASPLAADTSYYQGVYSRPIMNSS
Retinoic acid receptor alpha (Homo sapiens), sequence (P10276 whole entry, looked up): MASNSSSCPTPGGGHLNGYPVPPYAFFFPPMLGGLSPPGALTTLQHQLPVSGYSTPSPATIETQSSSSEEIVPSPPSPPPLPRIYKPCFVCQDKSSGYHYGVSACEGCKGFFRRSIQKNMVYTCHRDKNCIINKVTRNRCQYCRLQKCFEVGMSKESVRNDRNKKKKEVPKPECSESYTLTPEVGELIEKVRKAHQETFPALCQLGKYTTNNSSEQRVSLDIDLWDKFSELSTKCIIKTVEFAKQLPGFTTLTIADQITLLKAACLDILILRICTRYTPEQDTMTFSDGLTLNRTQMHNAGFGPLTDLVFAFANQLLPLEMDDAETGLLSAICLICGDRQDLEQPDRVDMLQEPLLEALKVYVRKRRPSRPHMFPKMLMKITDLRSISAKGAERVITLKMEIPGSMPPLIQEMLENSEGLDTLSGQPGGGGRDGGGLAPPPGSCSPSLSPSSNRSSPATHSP
Aryl hydrocarbon receptor (Homo sapiens), sequence (P35869 whole entry, looked up): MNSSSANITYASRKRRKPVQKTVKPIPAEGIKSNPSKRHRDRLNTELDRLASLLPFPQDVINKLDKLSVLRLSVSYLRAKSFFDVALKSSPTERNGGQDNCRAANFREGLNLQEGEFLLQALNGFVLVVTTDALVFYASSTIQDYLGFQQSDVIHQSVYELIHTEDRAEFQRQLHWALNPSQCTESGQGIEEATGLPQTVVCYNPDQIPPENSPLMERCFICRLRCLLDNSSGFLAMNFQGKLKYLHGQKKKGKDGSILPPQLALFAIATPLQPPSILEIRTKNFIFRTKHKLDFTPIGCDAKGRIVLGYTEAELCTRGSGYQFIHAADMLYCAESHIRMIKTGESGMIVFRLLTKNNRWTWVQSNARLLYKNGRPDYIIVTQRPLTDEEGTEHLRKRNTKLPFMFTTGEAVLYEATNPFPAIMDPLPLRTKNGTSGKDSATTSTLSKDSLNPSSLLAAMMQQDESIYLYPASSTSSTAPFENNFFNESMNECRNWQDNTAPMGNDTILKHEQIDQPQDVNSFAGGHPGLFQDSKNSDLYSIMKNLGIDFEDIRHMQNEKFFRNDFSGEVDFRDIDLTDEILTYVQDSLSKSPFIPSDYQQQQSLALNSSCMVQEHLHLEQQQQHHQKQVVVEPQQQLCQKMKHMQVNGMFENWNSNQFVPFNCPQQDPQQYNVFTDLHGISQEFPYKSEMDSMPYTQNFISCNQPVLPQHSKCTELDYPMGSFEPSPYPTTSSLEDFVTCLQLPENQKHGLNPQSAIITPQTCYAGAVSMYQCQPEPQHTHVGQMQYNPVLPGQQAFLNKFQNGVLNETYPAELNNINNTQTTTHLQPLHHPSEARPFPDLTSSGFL

O=C(C=Cc1ccccc1)OCc1ccccc1
not listed: [17] | [18] | [19] | [20]
inactive: all other assays above

Cc1ccccc1C
not listed: [5]
inactive: all other assays above

CN(C)c1ccc(C(=N)c2ccc(N(C)C)cc2)cc1
active: [1] 0.399 µM | [2] 0.871 µM | [4] 0.056 µM | [7] 7.22 µM | [8] 7.38 µM | [18] 56.6 µM | [11] 1.36 µM | [14] 0.721 µM
not listed: [5] | [20]
inactive: all other assays above

CC(C)c1ccc2c(c1)CC[C@H]1[C@](C)(CN)CCC[C@]21C
active: [3] 5.78 µM | [4] 5.39 µM | [6] 5.99 µM | [7] 5.7 µM | [8] 6.12 µM | [9] 6.03 µM | [11] 5.35 µM | [20] 5.79 µM
not listed: [5] | [14]
inactive: all other assays above

O=C1C=CC(=O)O1
not listed: [8] | [17]
inactive: all other assays above

CC(C)c1ccc(C#N)cc1
not listed: [5]
inactive: all other assays above

Nc1cccc(C(F)(F)F)c1
not listed: [5] | [14]
inactive: all other assays above
